Our source for the growth values is PubChem BioAssay (NCI).

Common to all, as to experiment: NCI-60 one-dose screen, 48 h (100 = growth as untreated, 0 = no growth, -100 = all killed)
One test concerns EKVX NSCLC. As to conditions: 10 µM unless noted.
Another test concerns SN12C renal. The following applies: 10 µM unless noted.
The next test concerns UO-31 renal. The following applies: 10 µM unless noted.
Another test has as its system TK-10 renal. The following applies: 10 µM unless noted.
Another test relates to ACHN renal. The following applies: 10 µM unless noted.
The subject of a further test is CAKI-1 renal. The following applies: 10 µM unless noted.
For a further test, the system named is A498 renal. As to conditions: 10 µM unless noted.
Another test has as its system MOLT-4 leukemia. As to conditions: 10 µM unless noted.
Another test relates to SR leukemia. The following applies: 10 µM unless noted.
The test system of a further test is RPMI-8226 leukemia. The following applies: 10 µM unless noted.
In a further test the test system is OVCAR-8 ovarian. The following applies: 10 µM unless noted.
Another test concerns OVCAR-5 ovarian. The following applies: 10 µM unless noted.
In the next test the test system is OVCAR-4 ovarian. The following applies: 10 µM unless noted.
Another test relates to SK-OV-3 ovarian. The following applies: 10 µM unless noted.
For the next test, the system named is IGROV1 ovarian. The following applies: 10 µM unless noted.
The test system of another test is OVCAR-3 ovarian. The following applies: 10 µM unless noted.
In a further test the test system is HS 578T breast. As to conditions: 10 µM.
In a further test the test system is NCI/ADR-RES ovarian. As to conditions: 10 µM unless noted.
A further test has as its system CCRF-CEM leukemia. As to conditions: 10 µM unless noted.

Molecules are shown by their SMILES. About 83,000 compounds went through this panel and 20% of them were active in at least one assay; those are over-represented in the sample as a whole.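 Plates (96-well) were seeded with cells, treated with compound at one concentration, and incubated for 48 hours before percent growth was determined.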 A number with no mark means an inactive call. The source made the active and inactive calls. The calls were made as follows: active = growth percent below 10; inactive = the rest.

As to `Cc1cc(O)cc(-c2c(-c3ccnc(-c4cccnc4)c3)cnn2C)c1`, the growth with EKVX NSCLC was 89.5%; in the test on SN12C renal it was 58.9%; in the test with UO-31 renal it was 36.1%; with TK-10 renal it was 51%; in the test with ACHN renal, 39.5%; in the test with CAKI-1 renal, 42.3%. Besides, the growth with A498 renal was 5.82% (active); with MOLT-4 leukemia, 54.8%; in the test with SR leukemia, 42.2%; in the test on RPMI-8226 leukemia, 51.1%; in the test with OVCAR-8 ovarian, 73.5%; with OVCAR-5 ovarian, 54.9%. Further, the growth with OVCAR-4 ovarian was 60.9%; in the test with SK-OV-3 ovarian, 69.3%; with IGROV1 ovarian it was 58.8%; in the test on OVCAR-3 ovarian it was 79.4%; in the test on HS 578T breast it was 58.9%; in the test on NCI/ADR-RES ovarian, 67.2%.
As for `CCCS(=O)(=O)Nc1ccc(F)c(C(=O)c2c[nH]c3ncc(-c4ccc(Cl)cc4)cc23)c1F`, the growth in the test on EKVX NSCLC was 43.1%; in the test with SN12C renal, 49.6%; in the test with UO-31 renal, 19.5%; with TK-10 renal it was 23.8%; with ACHN renal it was 24.4%; in the test on CAKI-1 renal, 12.1%. The growth in the test on A498 renal is -1.82% (active); in the test with MOLT-4 leukemia, 15.6%; in the test with SR leukemia, 15.3%; in the test with RPMI-8226 leukemia, 29.2%; in the test on OVCAR-8 ovarian, 32.1%; in the test with OVCAR-5 ovarian, 49%. For the same compound, the growth with OVCAR-4 ovarian was 49.3%; in the test on SK-OV-3 ovarian, -0.481% (active); in the test on IGROV1 ovarian it was 22.1%; with OVCAR-3 ovarian it was 65.4%; in the test with NCI/ADR-RES ovarian it was 48.9%.
For the compound `C[C@@H](Nc1cc(F)cc(F)c1)c1cc(C(=O)N(C)C)cc2c(=O)cc(N3CCOCC3)oc12`, the growth in the test on EKVX NSCLC was 68.2%; in the test with SN12C renal, 52.1%; in the test with UO-31 renal, 24.2%; with TK-10 renal, 32.8%; with ACHN renal it was 49.9%; in the test on CAKI-1 renal, 33.6%. The growth was -38.1% (active) with A498 renal; 70.3% in the test with CCRF-CEM leukemia; 25.3% in the test on MOLT-4 leukemia; 53.5% in the test with SR leukemia; 57.9% with OVCAR-8 ovarian; 54.5% in the test on OVCAR-5 ovarian. Also, the growth in the test on OVCAR-4 ovarian was 88.2%; with SK-OV-3 ovarian it was 3.43% (active); in the test with IGROV1 ovarian it was -13.3% (active); in the test on OVCAR-3 ovarian, 40%; with NCI/ADR-RES ovarian, 85.4%.
For the compound `CCCCCC(=O)OCc1ccc(Cl)c(Cl)c1`, the growth in the test with EKVX NSCLC is 116%; in the test on SN12C renal, 111%; with UO-31 renal, 90.5%; in the test on ACHN renal it was 107%; in the test with CAKI-1 renal it was 103%; in the test on A498 renal, 92.6%. The growth with CCRF-CEM leukemia was 109%; in the test with MOLT-4 leukemia, 98.7%; in the test on SR leukemia, 97.5%; in the test with RPMI-8226 leukemia, 104%; in the test on OVCAR-8 ovarian, 103%; in the test with OVCAR-5 ovarian, 108%. Further, the growth was 105% in the test with OVCAR-4 ovarian; 107% with SK-OV-3 ovarian; 106% in the test on IGROV1 ovarian; 106% in the test with OVCAR-3 ovarian; 103% in the test on HS 578T breast; 102% in the test on NCI/ADR-RES ovarian.
Regarding `C[C@@H](Oc1cc(-n2cnc3ccc(CN4CCN(C)CC4)cc32)sc1C(N)=O)c1ccccc1C(F)(F)F`, the growth was 38.9% in the test with EKVX NSCLC; 15.6% in the test on SN12C renal; 16.6% with UO-31 renal; 52.2% in the test on TK-10 renal; 28.3% with CAKI-1 renal; -23% (active) in the test with A498 renal. Besides, the growth in the test on CCRF-CEM leukemia was 6.03% (active); in the test on MOLT-4 leukemia, -7.58% (active); in the test with SR leukemia, -19.6% (active); with RPMI-8226 leukemia, 34.2%; in the test with OVCAR-8 ovarian, 5.18% (active); with OVCAR-5 ovarian it was 19.9%. For the same compound, the growth is 33.8% with OVCAR-4 ovarian; -2.74% (active) in the test on SK-OV-3 ovarian; 16.8% with IGROV1 ovarian; 38% in the test with OVCAR-3 ovarian; 18.5% in the test with NCI/ADR-RES ovarian.
Regarding `Cc1c(N)ccc(-c2ccc(N)c(C)c2S(=O)(=O)O)c1S(=O)(=O)O`, the growth in the test with EKVX NSCLC is 111%; in the test on SN12C renal it was 106%; in the test on UO-31 renal it was 88%; in the test with TK-10 renal it was 98.6%; with CAKI-1 renal, 116%; in the test with A498 renal, 100%. Also, the growth was 102% in the test on MOLT-4 leukemia; 102% with SR leukemia; 107% in the test on RPMI-8226 leukemia; 107% in the test with OVCAR-8 ovarian; 101% in the test with OVCAR-5 ovarian; 112% in the test on OVCAR-4 ovarian. Moreover, the growth in the test with SK-OV-3 ovarian is 111%; with IGROV1 ovarian, 110%; in the test on OVCAR-3 ovarian it was 124%; with HS 578T breast, 106%; in the test on NCI/ADR-RES ovarian, 102%.
As to `O=c1[nH]c([C@@H]2CCCN2)nc2c1oc1ccc(Cl)cc12`, the growth was 61.4% in the test on EKVX NSCLC; 81.3% with SN12C renal; 58.4% with UO-31 renal; 52.3% in the test with TK-10 renal; 71.5% in the test on ACHN renal; 42.4% in the test on CAKI-1 renal. For the same compound, the growth in the test with CCRF-CEM leukemia is 63.1%; with MOLT-4 leukemia, 68.4%; with SR leukemia, 34.1%; in the test with RPMI-8226 leukemia, 86.6%; with OVCAR-8 ovarian, 72.9%; in the test on OVCAR-5 ovarian, 49.8%. In addition, the growth in the test on OVCAR-4 ovarian is 84.5%; in the test with SK-OV-3 ovarian, 24%; in the test with IGROV1 ovarian, 81.3%; in the test with OVCAR-3 ovarian, 65%; with NCI/ADR-RES ovarian it was 82.9%.
Take `C=CC(=O)Nc1cccc(Oc2nc(Nc3ccc(N4CCN(C)CC4)cc3)nc3ccsc23)c1`: the growth was 16.4% in the test with EKVX NSCLC; -70.6% (active) with SN12C renal; -89.6% (active) in the test with UO-31 renal; -79% (active) with TK-10 renal; -96.6% (active) in the test with ACHN renal; -71.4% (active) in the test on CAKI-1 renal. Further, the growth in the test on CCRF-CEM leukemia is 1.89% (active); in the test on MOLT-4 leukemia it was -37.7% (active); with SR leukemia, -23.5% (active); with OVCAR-8 ovarian, -38.8% (active); in the test on OVCAR-5 ovarian it was 8.45% (active); with OVCAR-4 ovarian, -63.6% (active). The growth is -2.6% (active) with SK-OV-3 ovarian, -69.9% (active) with IGROV1 ovarian, -80.7% (active) in the test on OVCAR-3 ovarian and -3.05% (active) with NCI/ADR-RES ovarian.
On to `COc1cc(N2CCC(N(C)C)CC2)ccc1Nc1ncc(Cl)c(Nc2ccccc2P(C)(C)=O)n1`, for which the growth is 20% in the test on EKVX NSCLC; 1.55% (active) in the test on SN12C renal; -81.2% (active) in the test with UO-31 renal; -43.9% (active) with TK-10 renal; -60.9% (active) with CAKI-1 renal; -70% (active) in the test with A498 renal. Moreover, the growth with CCRF-CEM leukemia was 10.4%; with MOLT-4 leukemia, 13.4%; with SR leukemia it was 6.79% (active); in the test with OVCAR-8 ovarian, 4.01% (active); with OVCAR-5 ovarian it was 1.36% (active); in the test on OVCAR-4 ovarian it was 18.2%. In addition, the growth is -77.7% (active) in the test on SK-OV-3 ovarian, -24.5% (active) in the test with IGROV1 ovarian, 16.3% in the test on OVCAR-3 ovarian and 78.1% in the test with NCI/ADR-RES ovarian.
